High-throughput results deposited in PubChem by Emory University Molecular Libraries Screening Center.
The full list was thinned out, with hits kept by preference.
14-3-3 PPI: modulators of human 14-3-3 gamma - Raf peptide interaction; P61981; FP, 14-3-3gamma / TMR-pS259-Raf peptide binding; inhibition, % at 40 µM; 160,000 compounds, 0.19% hits; in the data active = inhibition above about 30%;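 also: 0% = protein plus tracer without compound and 100% = blank with tracer alone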
Target sequence (P61981 whole entry, looked up): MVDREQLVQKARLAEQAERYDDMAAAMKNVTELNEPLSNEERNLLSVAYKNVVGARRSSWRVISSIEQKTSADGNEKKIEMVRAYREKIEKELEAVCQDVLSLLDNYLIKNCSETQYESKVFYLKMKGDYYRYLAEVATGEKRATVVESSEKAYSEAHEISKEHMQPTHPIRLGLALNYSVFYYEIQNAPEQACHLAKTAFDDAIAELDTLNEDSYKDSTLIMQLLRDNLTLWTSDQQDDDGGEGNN
Active calls of the source: *; ! = repeats disagree.

Cn1c(=O)c(Nc2ccc(Br)cc2)c2c3c(cccc31)C(=O)c1ccccc1-2 was read as 14-3-3 PPI 151.2*.
`O=C(Oc1ccc(OC(=O)c2cccnc2)cc1)c1cccnc1` gave 14-3-3 PPI -28.6.
Screening O=C(c1ccc(F)cc1)c1cccnc1 returned 14-3-3 PPI 66.3*.
Screening O=C(c1ccc(F)cc1)N1CCN(C(=O)c2ccco2)CC1 returned 14-3-3 PPI -0.7.
`Fc1ccccc1C1C=C(c2cccnc2)Nc2nc3ccccc3n21` (stereo not drawn) gave 14-3-3 PPI 47.3*.
`Cc1cc(C)cc(-n2ccnc2SCC(=O)Nc2c(C)cc(C)cc2C)c1` gave 14-3-3 PPI 1.2.
Screening CCOc1ccc(C=Nc2cc([N+](=O)[O-])ccc2C)c(O)c1 returned 14-3-3 PPI active.
Cc1nnc(SCC(=O)Nc2ccc(Cl)cc2[N+](=O)[O-])[nH]c1=O was read as 14-3-3 PPI -5.0.
CCCSc1nnc2c(n1)OC(c1ccsc1)Nc1ccc(Br)cc1-2 (stereo not drawn) was read as 14-3-3 PPI -65.3.
Screening CCc1ccccc1Nc1nc(-c2c(C)nc3ccccn23)cs1 returned 14-3-3 PPI -12.5.
For Cc1ccccc1CSc1nc2ccccc2c(=O)n1CC1CCC(C(=O)NCc2ccco2)CC1 (stereo not drawn) the results were 14-3-3 PPI 8.9.
For CC(C)CN1C(=O)C2C3CC4C5(C)CCCC(C)(C(=O)O)C5CCC4(C=C3C(C)C)C2C1=O (stereo not drawn) the results were 14-3-3 PPI 5.8.
`COc1ccccc1-n1c(C)nc2cc(C(=O)O)ccc21` gave 14-3-3 PPI 39.6*.
CCN1CCN(CCCNS(=O)(=O)c2cc(Br)cc3c2N(C(C)=O)CC3)CC1 was read as 14-3-3 PPI -10.4.
Screening CCSc1nc2c(c(=O)n1-c1ccc([N+](=O)[O-])cc1)SCC2 returned 14-3-3 PPI -6.6.
Screening Cc1ccc(-n2c(=O)[nH]cc(C(=O)Nc3ccc4c(c3)OCCO4)c2=O)cc1 returned 14-3-3 PPI -2.3.
Screening C=CCN=c1cc(-c2ccccc2)oc2ccc(C)cc12 returned 14-3-3 PPI -12.1.
`CCOc1ccc(-n2nc3ccc(NC(=O)c4ccc(I)cc4)cc3n2)cc1` gave 14-3-3 PPI -1.4.
Fc1ccccc1C1C=C(c2cccc(Br)c2)Nc2nc3ccccc3n21 (stereo not drawn) was read as 14-3-3 PPI -11.1.
`COc1cccc(CNc2cccc3cccnc23)c1O` gave 14-3-3 PPI -12.8.
For O=C(c1ccc(F)cc1)N1CCC(O)(c2cccnc2)CC1 the results were 14-3-3 PPI -1.5.
`CCSc1nnc2c(n1)OC(c1ccc(OC3CCCC3)cc1)Nc1ccccc1-2` (stereo not drawn) gave 14-3-3 PPI 25.8.
`COC(=O)c1c(Cl)nc(Cl)c([N+](=O)[O-])c1Cl` gave 14-3-3 PPI 56.0*.
`COc1ccc(C)cc1NC(=O)CCN1CCCC1` gave 14-3-3 PPI 1.4.
`CSc1ccc(OC(=O)c2ccccc2F)cc1` gave 14-3-3 PPI -5.0.
For O=C1CN(S(=O)(=O)c2ccc(F)cc2)CC(=O)N1CCc1ccccc1 the results were 14-3-3 PPI -5.9.
`Cc1ccc2cc3cc(C(=O)N4CC(C)CC(C)C4)oc3nc2c1` (stereo not drawn) gave 14-3-3 PPI -3.8.
For C=CCC1C=CCC(CC=C)N1CCO (stereo not drawn) the results were 14-3-3 PPI 105.5*.
For O=C(O)c1cccnc1SC1CC(=O)N(c2ccc([N+](=O)[O-])cc2)C1=O (stereo not drawn) the results were 14-3-3 PPI -4.8.
`CCc1ccc(C2=CC(c3cccc(C)c3)n3nnnc3N2)cc1` (stereo not drawn) gave 14-3-3 PPI -6.0.
For Cc1ccc(-n2c(=O)[nH]cc(C(=O)Nc3ccc4c(c3)OCCO4)c2=O)cc1C the results were 14-3-3 PPI 37.3*.
O=C(NCCc1ccccc1)C1CCC(Cn2c(=S)[nH]c3ccccc3c2=O)CC1 (stereo not drawn) was read as 14-3-3 PPI 3.5.
Screening Cc1cc(C)cc(-n2nc3c(c2NC(=O)c2ccccc2[N+](=O)[O-])CSC3)c1 returned 14-3-3 PPI -12.9.
For O=C(O)c1ccc(NC2=C(N3CCOCC3)C(=O)c3ccccc3C2=O)cc1 the results were 14-3-3 PPI 55.8*.
Cc1ccc(N=Cc2cc(-c3ccccc3)oc2S)c(C)c1 was read as 14-3-3 PPI 90.3*.
For COc1ccc(C(=O)Nc2cccnc2)cc1OC the results were 14-3-3 PPI 46.9*.
For COc1ccc(CCn2c(SCC(=O)C(C)(C)C)nc3ccccc3c2=O)cc1OC the results were 14-3-3 PPI -1.1.
Screening COc1ccc(OC)c(-n2cnc3cc(C(=O)O)ccc32)c1 returned 14-3-3 PPI -19.3.
Cc1nnc(N2C(=O)C(O)=C(C(=O)c3cccs3)C2c2cccc(Oc3ccccc3)c2)s1 (stereo not drawn) was read as 14-3-3 PPI -43.9.
Screening Oc1ccccc1C=Nc1ccc(Nc2ccccc2)cc1 returned 14-3-3 PPI -27.6.
CN(C1=NS(=O)(=O)c2ccccc21)c1ccccc1C(=O)O was read as 14-3-3 PPI 3.1.
For COc1cc(OC)c(C=Nc2cc([N+](=O)[O-])ccc2C)cc1Br the results were 14-3-3 PPI -5.3.
CC(C)C1=CC23CCC4C(C)(C(=O)O)CCCC4(C)C2CC1C1C(=O)N(c2ccc(O)cc2)C(=O)C13 (stereo not drawn) was read as 14-3-3 PPI -24.2.
Screening O=C(CCNC(=O)Cn1ccc2ccccc2c1=O)NCc1ccco1 returned 14-3-3 PPI 3.1.
Cc1cc(NC(=O)c2sc3nc4c(cc3c2N)CCCCCC4)no1 was read as 14-3-3 PPI -13.5.
Screening COc1cc(OC)cc(C(=O)Nc2ccc(C)cc2C)c1 returned 14-3-3 PPI -6.9.
For Cc1ccc(N2N=C(c3ccccc3)CC2c2ccccc2)cc1 (stereo not drawn) the results were 14-3-3 PPI -8.5.
`CSc1nnc2c(n1)OC(c1ccsc1)Nc1ccccc1-2` (stereo not drawn) gave 14-3-3 PPI -3.2.
Cc1c(C)n(C(=O)CN2CCN(Cc3ccc4c(c3)OCO4)CC2)c2ccccc12 was read as 14-3-3 PPI 1.2.
`CCCSc1nnc2c(n1)OC1(CCCC1)Nc1ccc(Br)cc1-2` gave 14-3-3 PPI -57.7.
`CCOC(=O)C1C(=O)C=C(c2cccc(OC)c2)CC1c1ccc(F)cc1` (stereo not drawn) gave 14-3-3 PPI 5.5.
`Cc1ccc([N+](=O)[O-])cc1S(=O)(=O)N1CCCCC1` gave 14-3-3 PPI 5.0.
Screening CC(=O)N1c2ccc(S(=O)(=O)CCC(=O)NCc3ccc(C)cc3)cc2CC1C (stereo not drawn) returned 14-3-3 PPI 33.1*.
Cn1c(=O)c(N)c2c3c(cccc31)C(=O)c1ccccc1-2 was read as 14-3-3 PPI 108.9*.
`Cn1c(=O)c(C(=O)NCCO)c(O)c2ccccc21` gave 14-3-3 PPI -0.5.
CCOC(=O)c1cnc2c(C#N)cnn2c1-c1ccccc1 was read as 14-3-3 PPI -0.1.
Screening CCOC(=O)c1ccc2c(c1)sc1nc(-c3cc4cc(OC)ccc4oc3=O)cn12 returned 14-3-3 PPI -9.5.
O=C1C(Nc2ccc(Br)cc2)=C(N2CCCCC2)C(=O)c2ccccc21 was read as 14-3-3 PPI -4.8.
